# Results: publication PMC4336329 (PLoS ONE, 2015)
# About 14,000 (4.5%) of roughly 310,000 compounds showed an effect of 50% or more. The effect is printed as a negative number. The list comes from a sample in which strong results are over-represented; it also holds similar structures and randomly drawn compounds.
# Biological target: human ether-à-go-go-related gene (hERG) potassium channel (human, UniProt Q12809)
# Experiment: primary screen, population patch clamp on CHO cells stably expressing hERG; higher = less effect of the substance
# 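Further: peak tail current of the secondary pulse compared with the same well before compound.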
# Sequence of human ether-à-go-go-related gene (hERG) potassium channel (Q12809 whole entry, looked up): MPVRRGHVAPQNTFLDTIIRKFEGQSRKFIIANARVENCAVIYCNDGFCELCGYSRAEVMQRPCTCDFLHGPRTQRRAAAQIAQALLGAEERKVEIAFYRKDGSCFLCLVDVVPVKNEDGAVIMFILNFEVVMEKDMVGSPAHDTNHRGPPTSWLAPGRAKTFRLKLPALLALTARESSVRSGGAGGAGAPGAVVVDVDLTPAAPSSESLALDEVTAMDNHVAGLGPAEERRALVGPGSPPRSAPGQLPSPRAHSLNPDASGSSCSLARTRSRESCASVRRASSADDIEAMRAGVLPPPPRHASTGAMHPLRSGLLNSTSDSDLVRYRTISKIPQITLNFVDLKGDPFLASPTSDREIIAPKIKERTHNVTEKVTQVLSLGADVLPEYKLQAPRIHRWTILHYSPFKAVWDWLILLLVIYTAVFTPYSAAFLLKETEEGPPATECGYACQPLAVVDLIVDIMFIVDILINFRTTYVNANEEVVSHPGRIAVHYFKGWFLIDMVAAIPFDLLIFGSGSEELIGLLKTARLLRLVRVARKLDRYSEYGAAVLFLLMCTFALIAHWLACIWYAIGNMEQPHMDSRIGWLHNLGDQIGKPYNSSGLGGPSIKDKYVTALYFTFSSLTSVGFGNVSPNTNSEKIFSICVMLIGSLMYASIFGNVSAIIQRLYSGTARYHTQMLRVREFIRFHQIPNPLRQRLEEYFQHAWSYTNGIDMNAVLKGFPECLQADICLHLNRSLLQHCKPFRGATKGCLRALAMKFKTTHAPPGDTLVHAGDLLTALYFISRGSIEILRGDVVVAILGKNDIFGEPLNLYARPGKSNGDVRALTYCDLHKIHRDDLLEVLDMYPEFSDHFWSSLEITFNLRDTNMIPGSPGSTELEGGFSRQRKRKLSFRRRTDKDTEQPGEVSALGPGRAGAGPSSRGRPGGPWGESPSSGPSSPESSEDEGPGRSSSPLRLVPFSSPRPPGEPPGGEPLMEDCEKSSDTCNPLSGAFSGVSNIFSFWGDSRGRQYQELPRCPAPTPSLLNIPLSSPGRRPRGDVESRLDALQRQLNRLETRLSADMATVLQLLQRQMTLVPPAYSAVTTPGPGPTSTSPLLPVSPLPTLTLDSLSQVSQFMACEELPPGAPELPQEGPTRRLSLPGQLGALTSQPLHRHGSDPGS
row,SMILES,"hERG current change (%, negative = inhibition) at 10uM"
1,Cl.O=C1c2cccc3cccc(c23)C(=O)N1CC1CCN(CC(O)COCc2ccc3c(c2)OCO3)CC1 (stereo not drawn),-75.3%
2,COCCOc1cc(N)c(Cl)cc1Cl,15.5%
3,Cc1cc(NC(=O)CSCC(=O)Nc2cc(Cl)ccc2N2CCN(C)CC2)no1,-25.7%
4,COC(=O)c1[nH]c2cccc(OC)c2c1NC(=O)C(C)N1CCC(C)CC1 (stereo not drawn),-21.6%
5,CN(C)/C=N/c1cnc(C(=O)c2ccc(Cl)cc2)n1C,5.58%
6,COc1cc(NC(=O)CN2CCN(S(=O)(=O)c3ccc(C(C)C)cc3)CC2)cc(OC)c1,-11.5%
7,CCOc1ccc(CN2CCN(C(=O)c3ccccc3)CC2)cc1,-39.5%
8,O=C(CCN1CCN(Cc2ccccc2)CC1)NNC(=O)Cc1ccc(Cl)c(Cl)c1,-74.7%
9,COC(=O)CC1SC(=O)NC1=Nc1ccc(OC)cc1 (stereo not drawn),1.66%
10,Clc1cccc(NCc2nnc(SCc3ccccc3)o2)c1,3.21%
11,O=C1Nc2ccccc2Oc2cc([N+](=O)[O-])cc(Oc3ccccc3)c21,-24.5%
12,O=C1N/C(=N\c2ccccn2)SC1Cc1ccc(Cl)cc1 (stereo not drawn),4.11%
13,COc1ccc(N(C(=O)c2ccc(Cl)cc2)C2=CC3CCC(C2)N3C)cc1.Cl (stereo not drawn),-82%
14,Cc1ccc(CN2CCN(CC(=O)N3CCC(C(N)=O)CC3)C2=O)cc1,5.43%
15,CCC(O)CNc1nc(SC)nc2sc3c(c12)CCN(C)C3 (stereo not drawn),0.847%
16,O=C(NCCCn1ccnc1)/C(=C/c1cccs1)NC(=O)c1ccco1,-50.8%
17,Cc1ncc(CN2CCC(C(=O)Nc3ccc(-n4cccn4)cc3)CC2)s1,-21.2%
18,CCC(C(=O)c1ccc2ncccc2c1)c1ccccc1 (stereo not drawn),-52.7%
19,Cc1cc2c(c(=O)n1CCCn1ccnc1)C(c1ccco1)C(C#N)=C(N)O2 (stereo not drawn),-3.23%
20,O=C(Nc1ccc(N2CCOCC2)c(Cl)c1)c1cc2ccccc2o1,-36.1%
21,CN(CCC#N)C(=O)CSc1nc2scc(-c3ccccc3)c2c(=O)[nH]1,-12.6%
22,CNC(=O)c1ccc(NC(=O)CC2SC(N3CCCC3)=NC2=O)cc1 (stereo not drawn),-4.89%
23,COc1ccc(N2CCN(C(=O)CSc3nc4c(c(=O)n(C)c(=O)n4C)n3C(C)C)CC2)cc1,-50.2%

row,SMILES,"hERG current change (%, negative = inhibition) at 10uM"
1,O=C(CCNC(=O)c1ccc(Cl)cc1)Nc1cccc(S(=O)(=O)N2CCCCCC2)c1,-57.3%
2,Cc1ccc(N(CCC#N)C(=O)CSc2nnc3ccccn23)cc1,-8.44%
3,CC(C)N(Cc1ccccc1)C(=S)Nc1ccc(OC(F)F)cc1,-56.7%
4,c1coc(Cn2c(SCc3nc4ccccc4[nH]3)nnc2-c2cnccn2)c1,-56.3%
5,COc1cccc(NC(=O)CCc2nc(-c3ccccc3F)no2)c1,-0.885%
6,CCOc1ccccc1NC(=O)COC(=O)CSc1ccc(Cl)cc1,21.2%
7,N#CCc1c(C#N)c(N)nc(N2CCN(S(=O)(=O)c3ccccc3F)CC2)c1C#N,-9.75%
8,CCCC(OC(=O)CC1Sc2ccccc2NC1=O)C(=O)NCc1ccco1 (stereo not drawn),-13.8%
9,CCOC(=O)c1[nH]c(C)c(C(=O)Nc2ccccc2F)c1C,-11.2%
10,Cc1c(NC(=O)COC(=O)/C=C/c2ccc(Cl)cc2)c(=O)n(-c2ccccc2)n1C,28.5%
11,O=C(C1CCN(C2CCN(Cc3ccc4c(c3)CCO4)CC2)CC1)N1CCOCC1,-26.6%
12,O=C(C1CCCN(Cc2ccc([N+](=O)[O-])cc2)C1)N1CCCCC1.O=C(O)C(=O)O (stereo not drawn),-28.4%
13,COc1ccc2c(c1)C=C([C@@H]1C[C@H]3CN(c4ccccc4)C(=O)[C@]34CCCN14)CO2,-49.2%
14,O=C(O)c1ccc2c(c1)C(=O)N(c1cccc(S(=O)(=O)Nc3cccc(C(F)(F)F)c3)c1)C2=O,21.1%
15,O=C1CCCc2ccccc2N1Cc1ccc(Cl)cc1Cl,-18.2%
16,O=C(c1ccc(F)cc1)N1CCN(c2ccc([N+](=O)[O-])c(N3CCCCC3)c2)CC1,-15.3%
17,Cc1nc(N2CCN(C(=O)c3ccco3)CC2)c2c3c(sc2n1)CCC3,-54.8%
18,O=C(CSc1nnc(-c2ccccc2Br)o1)Nc1cccc2ccccc12,5.79%
19,O=C(NNC(=S)Nc1ccc(Cl)cc1Cl)C1CC1,-24%
20,Cc1cc(N(C)C)c(C#N)c(N2CCCCC2)n1,-4.92%
21,CN1CCN(C2Cc3ccc(F)cc3Sc3cc(F)c(Cl)cc32)CC1.CS(=O)(=O)O.O (stereo not drawn),-77.3%
22,c1ccc(Cc2nc3ccccc3n2Cc2ccccc2)cc1,-53.4%
